Results on 13 compounds are retold here after PubChem BioAssay (NCI).

The structures appear in SMILES notation. About 83,000 compounds went through this panel and 20% of them were active in at least one assay; those are over-represented in the sample as a whole.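 Testing used 96-well plates and a 48-hour single-concentration exposure. Example: -40 means 40% of the starting cells died.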 Unmarked numbers belong to inactive results. Calls of active or inactive are those of the source. Rule for the calls: active = growth percent below 10; inactive = the rest.

Common to all, as to assay: NCI-60 one-dose screen, 48 h (100 = growth as untreated, 0 = no growth, -100 = all killed)
In assay [1] the test system is SR leukemia. Particulars: 10 µM unless noted.
Assay [2] relates to RPMI-8226 leukemia. The settings on record: 10 µM unless noted.
The test system of assay [3] is OVCAR-8 ovarian. Particulars: 10 µM unless noted.
Assay [4] relates to OVCAR-5 ovarian. Particulars: 10 µM unless noted.
In assay [5] the test system is OVCAR-4 ovarian. The settings on record: 10 µM unless noted.
Assay [6] relates to SK-OV-3 ovarian. The settings on record: 10 µM unless noted.
Assay [7] relates to IGROV1 ovarian. Particulars: 10 µM unless noted.
Assay [8] deals with OVCAR-3 ovarian. The settings on record: 10 µM unless noted.
The subject of assay [9] is HS 578T breast. Particulars: 10 µM.
Assay [10] deals with NCI/ADR-RES ovarian. Particulars: 10 µM unless noted.

Turning to `CC(C)[C@@H](C)/C=C/[C@@H](C)[C@H]1CCC2=C3C=CC4=CC(=O)CC[C@]4(C)[C@H]3CC[C@@]21C`, the growth in assay [1] was 70.8%; in assay [2], 66%; in assay [3] it was 91.1%; in [4], 105%; in assay [5], 101%; in assay [6] it was 105%. Besides, the growth in assay [7] was 110%; in [8] it was 116%; in assay [9] it was 108%; in [10], 101%.

Turning to `CO/C=C/C(=O)c1cc2cnc3c(=N)cc(NC(=O)C(C)C)c([nH]1)c23`, the growth was -24% (active) in [1]; -38.1% (active) in [2]; 0.655% (active) in assay [3]; -16.3% (active) in [4]; -10.7% (active) in assay [5]; -25.7% (active) in assay [6]. In addition, the growth was -40% (active) in [7], -45.1% (active) in assay [8], -6.02% (active) in assay [9] and -9.63% (active) in assay [10].

With `C=C1C(=O)O[C@H]2[C@H]1CC/C(Cn1cc(-c3cc(C)c(C)cc3C)nn1)=C\CC[C@@]1(C)O[C@@H]21`, the growth in [1] was -5.15% (active); in assay [2] it was -24.6% (active); in [3] it was -55.9% (active); in [4] it was -45.6% (active); in assay [5], -94.3% (active); in assay [6], 76.2%. In addition, the growth in [7] is -63.9% (active); in assay [8] it was -95.2% (active); in assay [9] it was 11.6%; in assay [10] it was 5.12% (active).

With `Nc1c2c(c(O)c3c1=C(CO)C=N3)=NCCS2`, the growth in [1] was 3% (active); in assay [2] it was -30.8% (active); in [3], -46.4% (active); in assay [4] it was -70.5% (active); in [5], -95.3% (active); in [6], -90.9% (active). For the same compound, the growth was -64.3% (active) in assay [7], -62.3% (active) in assay [8], 5.57% (active) in [9] and -24.8% (active) in assay [10].

As for `ClCc1ccc(-c2ccc(Cn3cnc4c(Cl)nc(Cl)nc43)cc2)cc1`, the growth was 8.65% (active) in [1]; -47.4% (active) in [2]; -40% (active) in [3]; 57.8% in assay [4]; 21.7% in assay [5]; 87.8% in assay [6]. Also, the growth in [7] was -64.4% (active); in [8], -93.1% (active); in [10], 20.8%.

As for `CCN(CC)CCCC(C)Nc1cc(-c2ccc(C(F)(F)F)cc2)c(C#N)c2nc3ccccc3n12` (configuration not stated), the growth in assay [1] was -17.4% (active); in assay [2], -19.9% (active); in assay [3], 11.8%; in assay [4] it was 11.7%; in assay [5] it was -27.9% (active); in assay [6], 74.3%. The growth is 26.1% in assay [7], 93.5% in assay [8], -19.1% (active) in [9] and 32.2% in assay [10].

Regarding `CN(C)CCn1c(=O)c2c3cc4c(cc3n(CCN(C)C)c2c2ccc(Cl)cc21)OCO4`, the growth in assay [1] was -13.5% (active); in assay [2], 44.7%; in assay [3] it was 31.7%; in assay [4], 81.4%; in [5], 61.3%; in assay [6], 41.3%. For the same compound, the growth was 38.4% in assay [7], 83.5% in assay [8], 84.7% in [9] and 31.4% in [10].

Take `Cc1cc(O)cc(-c2c(-c3ccnc(-c4cccnc4)c3)cnn2C)c1`: the growth in assay [1] was 42.2%; in [2], 51.1%; in [3] it was 73.5%; in assay [4] it was 54.9%; in assay [5], 60.9%; in [6], 69.3%. The growth in assay [7] is 58.8%; in assay [8], 79.4%; in assay [9], 58.9%; in [10], 67.2%.

Take `CCCCCCC1(/C=N/NC(N)=O)NC(=O)NC1=O` (configuration not stated): the growth was 102% in [1]; 111% in assay [2]; 105% in assay [3]; 89% in [4]; 98% in [5]; 83.2% in assay [6]. Moreover, the growth in assay [7] is 105%; in assay [8], 111%; in assay [9] it was 114%; in assay [10] it was 100%.

With `[2H]C1([2H])[C@H](C)O[C@H](C)C([2H])([2H])N1c1ccc(NC(=O)c2cccc(-c3ccc(OC(F)(F)F)cc3)c2C)cn1`, the growth is 56.4% in assay [1]; 53.3% in assay [2]; 79.1% in [3]; 100% in assay [4]; 65.8% in assay [5]; 63.2% in assay [6]. Besides, the growth is 65.2% in [7], 84.6% in assay [8], 88.2% in [9] and 58.4% in assay [10].

As to `CC1(C)NC(=O)c2[nH]c3c(Cl)c(Cl)ccc3c2C1C#N` (configuration not stated), the growth in [1] is 67.5%; in [2], 69.6%; in assay [3], 89.2%; in assay [4], 85.2%; in assay [5] it was 60.7%; in assay [6] it was 100%. Further, the growth in assay [7] was 100%; in [8] it was 82.4%; in assay [10], 85%.

In the case of `COc1cc2nccc(Oc3ccc(NC(=O)C4(C(=O)Nc5ccc(F)cc5)CC4)cc3)c2cc1OC`, the growth in assay [1] is 0.0186% (active); in assay [2] it was 26.4%; in [3], 19.8%; in [4] it was 9.6% (active); in [5], 26.3%; in assay [6], -15.1% (active). Also, the growth in assay [7] is -15.9% (active); in [8], 41.2%; in [10], 13.8%.

With `CC[n+]1c(/C=C/C=C2\N(C)c3ccccc3C2(C)C)sc2ccccc21`, the growth in assay [1] was -5.33% (active); in [2] it was -31% (active); in assay [3], 12.8%; in assay [4] it was 27.4%; in [5], 19.9%; in [6], -12.3% (active). Further, the growth in assay [7] was 32%; in assay [8] it was 8.88% (active); in assay [9], 39.8%; in [10], 30.4%.
